Test results reported in PubChem BioAssay (NCATS).
Results filed as inconclusive are left out. The source made the active and inactive calls. Unless noted, the call rests on the fitted dose curve; in most records, active means well fitted curve in the direction sought with a large enough effect; inconclusive means small, poorly fitted or top-dose-only effect, or another doubt; inactive means no such curve, though single readings can be large; an effect the other way counts as inactive or inconclusive.

Tests used:
AA1029 = assay: qHTS profiling for inhibitors of Plasmodium falciparum proliferation (AID 504749); further: nearly all actives have a fitted effect of over 60% in size; further: potency means the concentration at half of the fitted maximal effect; settings: P. falciparum in erythrocytes, SYBR Green DNA, 72 h; series mostly up to 28.7 µM
How it was run: (§1)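 Parasite proliferation within erythrocytes, 72 h exposure. Endpoint: SYBR Green I fluorescence after overnight lysis at room temperature. Controls: 0.29 uM artemisinin, DMSO.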

AS120 = assay: as above; settings: P. falciparum in erythrocytes, SYBR Green DNA, 72 h; series mostly up to 28.7 µM
How it was run: as §1

ATS95 = assay: as above; settings: P. falciparum in erythrocytes, SYBR Green DNA, 72 h; series mostly up to 28.7 µM
How it was run: as §1

CP260 = assay: as above; settings: P. falciparum in erythrocytes, SYBR Green DNA, 72 h; series mostly up to 28.7 µM
How it was run: as §1

DIV14 = assay: as above; settings: P. falciparum in erythrocytes, SYBR Green DNA, 72 h; series mostly up to 28.7 µM
How it was run: as §1

DIV17 = assay: as above; settings: P. falciparum in erythrocytes, SYBR Green DNA, 72 h; series mostly up to 28.7 µM
How it was run: as §1

GB4 = assay: as above; settings: P. falciparum in erythrocytes, SYBR Green DNA, 72 h; series mostly up to 28.7 µM
How it was run: as §1

P93_24 = assay: as above; settings: P. falciparum in erythrocytes, SYBR Green DNA, 72 h; series mostly up to 28.7 µM
How it was run: as §1

P94_40 = assay: as above; settings: P. falciparum in erythrocytes, SYBR Green DNA, 72 h; series mostly up to 28.7 µM
How it was run: as §1

SC27B = assay: as above; settings: P. falciparum in erythrocytes, SYBR Green DNA, 72 h; series mostly up to 28.7 µM
How it was run: as §1

TAB109 = assay: as above; settings: P. falciparum in erythrocytes, SYBR Green DNA, 72 h; series mostly up to 28.7 µM
How it was run: as §1

TAB165 = assay: as above; settings: P. falciparum in erythrocytes, SYBR Green DNA, 72 h; series mostly up to 28.7 µM
How it was run: as §1

[1] = target: Vitamin D3 receptor (Homo sapiens) (UniProt P11473); assay: qHTS assay for small molecule antagonists of vitamin D receptor signaling (AID 588541; calls by dose curve;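 further: receptor activated by calcitriol during compound treatment; on the % scale 0 is the no-effect control and ±100 the full control effect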)
How it was run: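 VDR-UAS-bla HEK293T cells (2000/well, 2% charcoal-stripped FBS) were treated with titrated compounds plus 1-alpha,25-dihydroxyvitamin D3 (50 nM or 3 nM final) for 16 h at 37 C. CCF4 beta-lactamase fluorescence was read; Hill fits gave IC50.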

[2] = target: Vitamin D3 receptor (Homo sapiens) (UniProt P11473); assay: qHTS assay for small molecule agonists of vitamin D receptor signaling (AID 588543; calls by dose curve;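 further: 0% = DMSO basal and 100% = reference agonist control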)
How it was run: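 β-lactamase reporter, VDR-UAS-bla HEK293T, agonist mode. Cells plated 5 h at 37 °C, compound titration 16 h at 37 °C, CCF4 dye 2 h RT, ratio 460/530 nm. Hill fit → EC50, efficacy vs 50 nM 1α,25-(OH)2D3.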

[3] = target: Retinoic acid receptor RXR-alpha (Homo sapiens) (UniProt P19793); assay: qHTS assay for small molecule antagonists of retinoid X receptor alpha signaling (AID 588546; active means well fitted inhibition curve with a large enough effect in the signal ratio, with a control signal flat, not every such curve was filed as active; the % refers to the signal ratio; further: potency means the concentration at half of the fitted maximal effect;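 on max response: cells stimulated with 9-cis-retinoic acid as agonist; on the % scale 0 is the no-effect control and ±100 the full control effect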); settings: HEK293T RXRa-UAS-bla, beta-lactamase ratio, antagonist mode
How it was run: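 Beta-lactamase reporter inhibition, read as CCF4 fluorescence ratio (ex 405, em 460/530 nm) after 2 h at RT. HEK293T UAS-bla cells, 2500/well, were stimulated with 9-cis-RA at 500 or 100 nM final alongside test compound for 18 h at 37 C.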

[4] = target: Thyroid hormone receptor beta (Homo sapiens) (UniProt P10828); assay: qHTS assay for small molecule antagonists of thyroid hormone receptor beta signaling (AID 588547; active means well fitted inhibition curve with a large enough effect in the signal ratio, with a control signal flat, not every such curve was filed as active; the % refers to the signal ratio; further: potency means the concentration at half of the fitted maximal effect;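 on activity change % (negative = inhibition): cells stimulated with 0.4 nM T3 agonist during compound exposure; on the % scale 0 is the no-effect control and ±100 the full control effect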); settings: TR-UAS-bla HEK293, beta-lactamase ratio, antagonist mode, 18 h
How it was run: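 TR-UAS-bla GripTite HEK293 cells in 2% charcoal/dextran FBS medium were preincubated 4 h at 37 C, given compound (0.59 nM to 92 uM) plus 0.4 nM T3 (final) for 18 h, then CCF4 for 2 h at RT; Hill fit gave IC50.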

[5] = qHTS assay for environmental chemicals that activate the Aryl hydrocarbon Receptor (AhR) signaling pathway (AID 651777); settings: 1A2-DRE human hepatoma cells, luciferase, 24 h; activation: hits give high values; further: % of control where 0% means no effect; nearly all actives have a fitted effect of over 15% in size
How it was run: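 Reporter gene assay: hepatoma cells with DRE/CYP1A2-luciferase, 24 hr compound incubation at 37 C, 5% CO2, luminescence after One-Glo (30 min, RT).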

[6] = qHTS assay for small molecule agonists of the antioxidant response element (ARE) signaling pathway measured by Nrf2-dependant transcriptional activity - cell viability counter screen (AID 720653; active means well fitted curve in the direction sought with a large enough effect in the repeat runs; an effect the other way counts as inactive or inconclusive; further: potency means the concentration at half of the fitted maximal effect; on max response: on the % scale 0 is the no-effect control and ±100 the full control effect); settings: ARE-bla HepG2 viability, CellTiter-Glo ATP luminescence, 16 h; max response: hits give low values
How it was run: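 ARE-bla HepG2 cells (2,000/well) rested 5 hrs at 37C/5% CO2, then exposed to compounds in DMSO for 16 hrs. Viability was read in the same wells as intracellular ATP by luminescence, 30 min at room temperature after reagent addition.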

[7] = target: DNA dC->dU-editing enzyme APOBEC-3G (Homo sapiens) (UniProt Q9HC16); assay: qHTS for inhibitors of Vif-A3G interactions: Validation (AID 588379); further: 0% is about no effect
How it was run: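 HeLa cells stably expressing Vif and A3G-eYFP, 700 cells/well, incubated overnight at 37 deg C, then exposed to compound overnight at 37 deg C. Inhibition of Vif-mediated degradation read as increased yellow fluorescence (Ex 488/Em 500-530) by laser-scanning cytometry.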

[8] = target: Estrogen receptor (Homo sapiens) (UniProt P03372); assay: qHTS assay for small molecule agonists of estrogen receptor alpha signaling (AID 588514; calls by dose curve;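 further: 0% = vehicle only and 100% = reference agonist; nearly all actives have a fitted effect of over 70% in size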)
How it was run: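 Cells were plated at 5000/well, incubated 4 hrs at 37 C, dosed with compound titration series, incubated 18 hrs at 37 C, loaded with CCF4 dye for 2 hrs at RT, then fluorescence was read.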

Sequence of Thyroid hormone receptor beta (Homo sapiens) (P10828 whole entry, looked up): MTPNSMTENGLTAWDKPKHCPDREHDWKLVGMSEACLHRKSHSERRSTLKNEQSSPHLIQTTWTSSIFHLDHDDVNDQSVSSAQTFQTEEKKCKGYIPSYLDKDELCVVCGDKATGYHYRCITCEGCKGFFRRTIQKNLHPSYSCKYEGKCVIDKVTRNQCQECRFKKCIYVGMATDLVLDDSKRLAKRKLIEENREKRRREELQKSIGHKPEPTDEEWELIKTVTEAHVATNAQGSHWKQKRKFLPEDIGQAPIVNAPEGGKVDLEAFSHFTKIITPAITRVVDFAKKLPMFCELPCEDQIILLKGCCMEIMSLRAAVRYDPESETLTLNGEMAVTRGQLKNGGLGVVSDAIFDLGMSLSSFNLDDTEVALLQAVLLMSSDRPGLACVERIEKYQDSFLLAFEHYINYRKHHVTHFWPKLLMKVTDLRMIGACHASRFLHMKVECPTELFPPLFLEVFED
Sequence of Retinoic acid receptor RXR-alpha (Homo sapiens) (P19793 whole entry, looked up): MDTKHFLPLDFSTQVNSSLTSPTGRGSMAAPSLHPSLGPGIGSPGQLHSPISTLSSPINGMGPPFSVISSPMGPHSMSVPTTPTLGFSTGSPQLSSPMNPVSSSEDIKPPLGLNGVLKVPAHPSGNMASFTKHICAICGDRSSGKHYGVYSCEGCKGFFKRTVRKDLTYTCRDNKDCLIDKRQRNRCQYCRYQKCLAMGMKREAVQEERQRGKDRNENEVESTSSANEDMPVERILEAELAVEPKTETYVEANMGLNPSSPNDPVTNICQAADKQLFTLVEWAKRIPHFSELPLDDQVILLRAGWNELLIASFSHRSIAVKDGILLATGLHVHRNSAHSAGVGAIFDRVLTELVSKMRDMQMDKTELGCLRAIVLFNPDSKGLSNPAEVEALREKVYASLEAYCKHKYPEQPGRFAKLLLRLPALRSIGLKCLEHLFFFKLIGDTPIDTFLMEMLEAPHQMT
Sequence of Vitamin D3 receptor (Homo sapiens) (P11473 whole entry, looked up): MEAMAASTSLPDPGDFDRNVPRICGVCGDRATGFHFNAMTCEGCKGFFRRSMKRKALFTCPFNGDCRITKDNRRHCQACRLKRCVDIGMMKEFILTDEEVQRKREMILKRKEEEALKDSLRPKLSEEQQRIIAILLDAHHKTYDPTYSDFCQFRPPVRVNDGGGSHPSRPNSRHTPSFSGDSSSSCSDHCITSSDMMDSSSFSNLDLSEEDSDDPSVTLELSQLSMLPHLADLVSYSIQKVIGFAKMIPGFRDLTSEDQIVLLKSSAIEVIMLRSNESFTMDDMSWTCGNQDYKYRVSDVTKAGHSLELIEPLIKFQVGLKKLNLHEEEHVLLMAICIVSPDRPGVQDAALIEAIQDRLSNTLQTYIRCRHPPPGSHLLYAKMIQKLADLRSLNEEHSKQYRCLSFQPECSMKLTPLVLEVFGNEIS
Sequence of Estrogen receptor (Homo sapiens) (P03372 whole entry, looked up): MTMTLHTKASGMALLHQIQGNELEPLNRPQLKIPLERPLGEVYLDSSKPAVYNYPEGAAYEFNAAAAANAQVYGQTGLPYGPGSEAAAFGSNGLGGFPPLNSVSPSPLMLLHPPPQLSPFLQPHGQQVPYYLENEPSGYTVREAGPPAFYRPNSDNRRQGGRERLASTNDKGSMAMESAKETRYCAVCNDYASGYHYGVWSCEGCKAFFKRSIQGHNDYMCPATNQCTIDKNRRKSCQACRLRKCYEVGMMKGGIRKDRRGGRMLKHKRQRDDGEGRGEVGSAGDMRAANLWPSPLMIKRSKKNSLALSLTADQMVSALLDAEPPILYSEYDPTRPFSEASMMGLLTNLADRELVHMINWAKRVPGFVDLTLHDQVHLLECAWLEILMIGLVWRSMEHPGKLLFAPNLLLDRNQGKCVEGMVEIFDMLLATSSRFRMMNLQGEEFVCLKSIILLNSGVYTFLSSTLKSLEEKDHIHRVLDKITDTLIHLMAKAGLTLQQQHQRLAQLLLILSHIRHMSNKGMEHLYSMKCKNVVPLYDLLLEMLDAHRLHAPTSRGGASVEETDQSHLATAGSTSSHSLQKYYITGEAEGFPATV
Sequence of DNA dC->dU-editing enzyme APOBEC-3G (Homo sapiens) (Q9HC16 whole entry, looked up): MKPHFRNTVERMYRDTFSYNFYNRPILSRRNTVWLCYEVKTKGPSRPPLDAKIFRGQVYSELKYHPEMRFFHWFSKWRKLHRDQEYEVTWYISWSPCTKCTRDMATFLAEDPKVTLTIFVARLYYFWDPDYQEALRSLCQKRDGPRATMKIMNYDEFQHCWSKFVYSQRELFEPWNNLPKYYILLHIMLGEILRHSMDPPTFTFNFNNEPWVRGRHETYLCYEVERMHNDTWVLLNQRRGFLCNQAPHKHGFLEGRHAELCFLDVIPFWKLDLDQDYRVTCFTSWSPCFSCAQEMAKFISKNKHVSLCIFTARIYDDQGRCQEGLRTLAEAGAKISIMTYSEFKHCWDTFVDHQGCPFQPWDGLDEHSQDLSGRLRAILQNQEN

CC12CCC3C4CCC(=O)C(O)=C4CCC3C1CCC2OC(=O)CCC1CCCC1 (stereo unspecified)
inactive: Potency (AA1029) | Potency (AS120) | Potency (ATS95) | Potency (CP260) | Potency (DIV14) | Potency (DIV17) | Potency (GB4) | Potency (P93_24) | Potency (P94_40) | Potency (SC27B) | Potency (TAB109) | Potency (TAB165)

C=CC[C@]1(O)CCC2C3CCC4=CCCCC4C3CCC21C (stereo partly specified)
inactive: Potency (AA1029) | Potency (AS120) | Potency (CP260) | Potency (DIV17) | Potency (GB4) | Potency (P93_24) | Potency (SC27B) | Potency (TAB109) | Potency (TAB165)

C#C[C@]1(O)CC[C@H]2[C@@H]3CCC4=CC(=O)CCC4(C)[C@H]3CCC21C (stereo partly specified)
inactive: Potency (AA1029) | Potency (AS120) | Potency (ATS95) | Potency (CP260) | Potency (DIV14) | Potency (DIV17) | Potency (GB4) | Potency (P93_24) | Potency (P94_40) | Potency (SC27B) | Potency (TAB109) | Potency (TAB165)

C#CC1(O)C=CC2C3CCC4=CC(=O)CCC4C3CCC21CC (stereo unspecified)
inactive: Potency (AS120)
active: Potency (DIV14) 6.75 µM | Potency (DIV17) 9.53 µM

CCCC(C)C1(CC)C(=O)NC(=S)NC1=O (stereo unspecified)
inactive: Potency (AA1029) | Potency (AS120) | Potency (ATS95) | Potency (CP260) | Potency (DIV14) | Potency (DIV17) | Potency (GB4) | Potency (P93_24) | Potency (P94_40) | Potency (SC27B) | Potency (TAB109) | Potency (TAB165)

CCCCN(CC)c1c([N+](=O)[O-])cc(C(F)(F)F)cc1[N+](=O)[O-]
inactive: Potency [1] | outcome [2] | max response [3] -14% | activity change % (negative = inhibition) [4] -21.6% | activation [5] -0.444% | max response [6] -14.4%

C[C@]12CCC3C(CC[C@]4(O)C[C@@H](O)CC[C@]34C=O)[C@@]1(O)CC[C@@H]2C1=CC(=O)OC1 (stereo partly specified)
inactive: outcome [7]

CC(C)N(C(=O)CCl)c1ccccc1
inactive: activation [5] -1.87%
active: Potency [6] 39.8 µM

CC1(C)S[C@H]2[C@@H](N)C(=O)N2[C@H]1C(=O)O
inactive: outcome [7]

N#Cc1c(Cl)c(Cl)c(Cl)c(C#N)c1Cl
active: Potency [3] 7.08 µM | Potency [4] 2.51 µM | Potency [6] 70.8 µM

CC1=CC(=O)c2c(O)cccc2C1=O
inactive: outcome [7]

C/C=C1/C[C@@H](C)[C@](O)(CO)C(=O)OCC2=CCN3CC[C@@H](OC1=O)C23 (stereo partly specified)
inactive: outcome [7]

COc1cc2c(cc1OC)-c1c(OC)c(OC)c(C=O)c3c1[C@H](C2)N(C)CC3
inactive: outcome [7]

O=C(NC(=O)c1c(F)cccc1F)Nc1ccc(Cl)cc1
inactive: Potency [1] | activity change % (negative = inhibition) [4] -1.34% | max response [6] -7.3%

CSc1nc(NC(C)C)nc(NC(C)C)n1
inactive: Potency [8] | Potency [1] | outcome [2] | activity change % (negative = inhibition) [4] -0.16% | activation [5] -2.16% | max response [6] 9.37%

O=C1C=C2C(=CCOC2O)O1 (stereo unspecified)
inactive: outcome [2]

CCOc1nc(NC)nc(NC(=O)NS(=O)(=O)c2ccccc2C(=O)OC)n1
inactive: Potency [8] | outcome [2] | max response [3] 20.8% | activation [5] 0.873% | max response [6] 13.3%

CCOP(=O)(SC(C)CC)SC(C)CC (stereo unspecified)
inactive: Potency [8] | Potency [1] | outcome [2] | activity change % (negative = inhibition) [4] -3.53% | activation [5] 0.937% | max response [6] -6.4%

C/C(=N\C(N)=O)N(C)Cc1ccc(Cl)nc1
inactive: Potency [8] | Potency [1] | outcome [2] | max response [3] -3.51% | activity change % (negative = inhibition) [4] -10.7% | activation [5] -0.747% | max response [6] -7.18%

COc1ccc(CC2NCC(O)C2OC(C)=O)cc1 (stereo unspecified)
inactive: outcome [7]

C[C@]12[C@H](O)CC3C(CC[C@@H]4C[C@@H](O)CC[C@]34C)[C@@]1(O)CC[C@@H]2C1=CC(=O)OC1 (stereo partly specified)
inactive: outcome [7]

COc1cc2c(cc1OC)-c1c(OC)c(OC)c(CO)c3c1C(C2)N(C)CC3 (stereo unspecified)
inactive: outcome [7]

CC1=CC(=O)C2=C(C)C[C@H](O)[C@H]3[C@H](C)C(=O)O[C@@H]3C12 (stereo partly specified)
inactive: outcome [7]
